Bioassay records from PubChem BioAssay.
Many of the other results were omitted from the sample, so hits are more common in it than they were.
Tgondii IFNg: T. gondii growth inhibition with IFN-gamma, primary screen, cell-based; AID 1259416, 2018; Toxoplasma gondii growth in IFN-gamma-treated host cells; active compounds read low; 3.8% of 69,000 active; activity change, negative = inhibition, % (concentration not given with the values); in the data active = activity change below about -70%, passing the limit was not always enough;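 note: host cells are HeLa cells infected with Toxoplasma gondii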
Each line names hits and unclear results; the compound was inactive in the other large screens.

Cc1ccc(S(=O)(=O)N2CCC3(CC2)CN(c2ccc4c(c2)OCO4)C3=O)cc1	none
Cc1ccc2c(c1C)-n1cccc1C1(CCN(C(=O)COc3ccc(F)cc3)CC1)N2	none
COc1cccc(-c2cn[nH]c2C2CCN(C(=O)CN3CCOC3=O)CC2)c1	none
CC1CCN(CCCC(=O)c2ccc(F)cc2)CC1	none
Cc1cc(C)cc(NC(=O)CC(=O)NCC2CC(=O)N(C3CC3)C2)c1 (centres undefined)	none
COc1ccc(Cl)cc1NC(=O)Nc1ccc(-c2nc(-c3ccccc3)co2)cc1	none
Cn1ccnc1CN(Cc1ccncc1)C[C@@H]1CCC(=O)N1	none
Cc1cccc(-c2nnc(-c3nc(NCCN4CCCC4)c4ccccc4n3)o2)c1	Tgondii IFNg -90
COC(=O)c1cc2n(n1)CCCN(C1CCN(C(=O)c3ccccc3)CC1)C2	none
CN1CCCN(CC2(O)CCNC2)CC1 (centres undefined)	Tgondii IFNg -94.1
Cc1ccccc1CNC(=O)c1cc2cc(S(=O)(=O)N(C)C)ccc2n1Cc1ccncc1	none
CCCc1sc(Nc2ccc(C(=O)OC)cc2)nc1-c1ccccc1	none
O=C(c1csc(-c2ccc(N3CCSCC3)nc2)n1)N1CCC2(CC1)OCCO2	none
CN1CCN(CCC(=O)N2CCN(c3nsc4ccccc34)CC2)CC1	none
COc1ccccc1N1CCN(C(=O)c2cccs2)CC1	none
N#Cc1ccc(S(=O)(=O)N2CCC(N3CCOCC3)CC2)cc1	none
Cc1oc(C2CCN(C(=O)Cc3cccc(F)c3)CC2)nc1C(=O)N1CCSCC1	none
COc1ccc(Cl)cc1S(=O)(=O)N1CCC2(CC1)Nc1cc(C)ccc1-n1cccc12	none
CC(C)Nc1n[nH]c2nc(C3CCN(C(=O)C(C)C)CC3)cc(C(F)(F)F)c12	none
Cc1ccc(NC(=O)N2CCC3(CC2)NC(=O)c2ccc(F)cc2N3C)cc1C	none
O=C(CNCCn1nnc2ccccc21)Nc1ccc(Cl)cc1F	none
O=C(Nc1ccc(Sc2cccs2)cc1)c1ccc(Cl)cc1	none
CCOCC1CN(C(=O)c2cc(C)on2)Cc2cn(CC3CC3)nc21 (centres undefined)	none
Cc1nc(CC(NC(=O)c2cc(C(C)(C)C)[nH]n2)c2ccc(Cl)cc2)cc(=O)[nH]1 (centres undefined)	none
c1ccc(-c2nnc(-c3nc(NCc4ccco4)c4ccccc4n3)o2)cc1	none
O=c1c2ccccc2oc2cc(O)ccc12	none
NC(=S)NN=C1Cc2ccccc2C1	none
Cn1c(=O)c(-c2nc(-c3ccc(Cl)c(F)c3)no2)c(O)c2ccccc21	none
Cc1cnccc1N1CCCN(Cc2ccc(C#CC(C)(C)O)cc2)CC1	none
COc1ccc(NC(=O)C(=O)NCCc2csc(-c3ccc(F)cc3)n2)cc1OC	none
O=C(CSc1nnc(CNc2ccc(F)cc2)o1)c1ccccc1F	none
CCS(=O)(=O)N1CCC2(CC(=O)N(c3cnn(C)c3)C2)C1 (centres undefined)	none
Cc1cc(C)n(Cc2ccc(C(=O)Nc3nnc(CCN4CCC(C)CC4)s3)cc2)n1	none
Cc1ccc(-c2nc(CCNC(=O)c3cccc(C(F)(F)F)c3)cs2)cc1	none
CCCC#Cc1ccc2c(c1)O[C@H](CN(C)Cc1ccccn1)[C@H](C)CN([C@@H](C)CO)S2(=O)=O	Tgondii IFNg -94
C[C@H](CO)N1C[C@H](C)[C@H](CN(C)Cc2ccccc2C(=O)O)Oc2cc(-c3ccc(F)cc3)ccc2S1(=O)=O	none
CC(=O)Nc1ccc(-c2c(-c3ccccc3)ncn2Cc2ccco2)cc1	none
CNCCNC(=O)c1ccccc1Cc1ccc(Cl)cc1	none
COc1cc(C(=O)NCCc2csc(-c3ccccc3)n2)cc(OC)c1OC	none
CN(Cc1ccccn1)C(=O)[C@@]12COC[C@@H]1CN(S(C)(=O)=O)C2	none
COc1cccc(NC(=O)Nc2ccc3c(c2)C(=O)N(C)C[C@@H](OC)[C@H](C)CN[C@H](C)CO3)c1	none
Clc1ccc(C(Cn2ccnc2)OCc2ccc(Sc3ccccc3)cc2)c(Cl)c1 (centres undefined)	Tgondii IFNg -78.2
Cc1oc(-c2ccc(NC(=O)c3ccc(C(F)(F)F)cc3)cc2)nc1Cn1cccn1	none
CC1(C)C(=O)C=C[C@@]2(C)C1CC(=O)[C@]1(C)C2CC[C@@]2(C)[C@H](c3ccoc3)OC(=O)[C@H]3O[C@]321 (some centres undefined)	none
COc1ccc(C(=O)N2CCc3c([nH]c4ccccc34)C2c2ccc(Cl)cc2)cc1OC (centres undefined)	none
CCCCOc1ccc(C(=O)NCCc2csc(-c3cccc(F)c3)n2)cc1	Tgondii IFNg -81
CO[C@@H]1CN(C)C(=O)c2cc(NC(=O)c3ccc(Oc4ccccc4)cc3)ccc2OC[C@@H](C)NC[C@@H]1C	Tgondii IFNg -115
O=C(NC(=O)c1sc2ccccc2c1Cl)c1ccccc1O	Tgondii IFNg -107
O=C(O)C1CN(c2nc(-c3ccccc3)nc3c2CCC3)CCN1 (centres undefined)	none
c1cnc(Oc2ccc(C3NCCc4[nH]cnc43)cc2)nc1 (centres undefined)	none
COCc1cncc2c1CCN(C(=O)c1ccncc1)C2	Tgondii IFNg -98
C[C@]12CC[C@@H]3c4ccc(OS(=O)(=O)O)cc4CC[C@H]3[C@@H]1CCC2=O	none
Cc1nc(-c2cccc(F)c2)sc1CCNC(=O)c1ccc(Cl)cc1	none
COc1cccc(NC(=O)C(=O)NCCc2sc(-c3ccc(C)cc3)nc2C)c1	none
CC(C)NC(=O)N1CCOCC2(C1)CN(c1ccsc1)C(=O)CO2 (centres undefined)	none
CC(=O)Oc1cc2c(c(C)c1OC(C)=O)CC=C1[C@@]2(C)CC[C@@]2(C)C3C[C@](C)(C(=O)O)CC[C@]3(C)CC[C@]12C (some centres undefined)	Tgondii IFNg -81
O=C(Cn1ncc2c(N3CCCCCC3)ncnc21)NCc1cccc(Br)c1	none
Cc1noc(C)c1CCNc1ncc2c(n1)c1ccc(Cl)cc1n1ccnc21	Tgondii IFNg -73
COc1cccc(C(=O)N2CCc3c([nH]c4ccccc34)C2c2cccnc2)c1 (centres undefined)	Tgondii IFNg -106.9
Cc1ccc2[nH]c3c(c2c1)CCNC3=O	Tgondii IFNg -93
COc1ccc(-n2c(Cc3ccccc3)nnc2SCC(=O)c2ccccc2)cc1	none
CCc1ccc(CNC(=O)Cn2ncc3c(N4CCOCC4)ncnc32)cc1	none
Cc1[nH]cnc1-c1nccn1CC1Cc2ccccc2CN1C (centres undefined)	none
CCOc1cccc(C2c3[nH]c4ccccc4c3CCN2C(=O)c2cccnc2)c1 (centres undefined)	none
O=C(c1ccc(F)cc1)N1CC(C(=O)N2CCOCC2)C2(CCOCC2)C1 (centres undefined)	none
O=S(=O)(c1cccs1)N1CCC2(CC1)NCCN=C2NCc1ccc(F)c(Cl)c1	none
C=CCNC(=O)C1(Cc2ccc(-c3ccccc3F)cc2)CCCNC1 (centres undefined)	none
COc1cc(C(=O)N2CCN3C(=O)CN(C)C(=O)C3C2)c2ccccc2n1 (centres undefined)	none
O=C(Cn1c(=O)cc(C(=O)N2CCc3ccccc3C2)c2ccccc21)Nc1ccc(F)c(Cl)c1	Tgondii IFNg -72
